{
  "source": "PubChem BioAssay (NCI)",
  "note": "About 79,000 compounds went through this panel and 15% of them were active in at least one assay; those are over-represented in the sample as a whole. Values without a mark were called inactive. Active and inactive are the calls of the source. Rule as the data show it: active = growth inhibition above about 70%; inactive = the rest.",
  "data": [
    {"assay": "NCI Yeast Anticancer Drug Screen. Data for the mlh1 rad18 strain (AID 175)", "conditions": "S. cerevisiae mlh1 rad18 strain growth inhibition; at 50.0 µM (retest, dose inferred, filed as 5.0); active compounds read high", "procedure,_shortened": "(§1)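 Steps: expose repair-defective yeast to compound; measure growth; express inhibition against vehicle-treated controls.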", "values": [
      {"smiles": "CC(=O)[O][Bi]([c]1ccccc1)[c]1ccccc1", "growth inhibition": "93% (active)"},
      {"smiles": "CC1=C(SCCO)C(=O)c2ccccc2C1=O", "growth inhibition": "62%"},
      {"smiles": "C/C(=N\\O)C1CC2C=C(C#N)C1N(Cc1ccccc1)C2", "note": "(centres undefined)", "growth inhibition": "62%"},
      {"smiles": "CC(Br)C(=O)c1ccc2cc(Br)c3ccccc3c2c1", "note": "(centres undefined)", "growth inhibition": "38%"},
      {"smiles": "Nc1nc(-c2cccnc2)cc(-c2cc(-c3cccnc3)nc(N)n2)n1", "growth inhibition": "10%"},
      {"smiles": "CC(C)=CC(=O)O[C@@H]1CC(C)(C)CC2C3=CCC4[C@]56CC[C@](O)(OC5)C(C)(C)C6CC[C@@]4(C)C3(C)CC[C@]21C(=O)O", "note": "(some centres undefined)", "growth inhibition": "90% (active)"},
      {"smiles": "CCC(C)COC(=O)c1ccc(N=Cc2ccc(C=Nc3ccc(C(=O)OCC(C)CC)cc3)cc2)cc1", "note": "(centres undefined)", "growth inhibition": "50%"},
      {"smiles": "Oc1cccc2c(Cl)ccnc12", "growth inhibition": "99% (active)"},
      {"smiles": "O=C(O)c1cccc(-c2c3ccc(=O)cc-3oc3cc(O)ccc23)c1", "growth inhibition": "99% (active)"},
      {"smiles": "CN(CCc1ccccn1)c1ccc2c(c1)Cc1ccccc1-2", "growth inhibition": "72% (active)"},
      {"smiles": "Cc1cc(S(=O)(=O)/N=C(/NN)NNc2cccc(C(F)(F)F)n2)c(S)cc1Cl", "growth inhibition": "52%"},
      {"smiles": "O=C1C2C(C(=O)N1c1ccc(OCc3ccccc3)cc1)C1c3ccccc3C2C2CCCCN21", "note": "(centres undefined)", "growth inhibition": "69%"},
      {"smiles": "Nc1ccccc1CC(O)C(=O)O", "note": "(centres undefined)", "growth inhibition": "94% (active)"},
      {"smiles": "O=C(O)C1CCCCC1c1c2ccc(=O)c(O)c-2oc2c(O)c(O)ccc12", "note": "(centres undefined)", "growth inhibition": "84% (active)"},
      {"smiles": "Cc1ccc2ccc(O)cc2c1", "growth inhibition": "63%"},
      {"smiles": "O=C1C(=O)c2ccccc2C=C1[N+](=O)[O-]", "growth inhibition": "64%"},
      {"smiles": "COC(=O)c1ccc(NCC2=CC(=O)C=CC2=O)cc1O", "growth inhibition": "93% (active)"},
      {"smiles": "C(CCSC1=NCCN1)CSC1=NCCN1", "note": "(tested in a mixture with another compound)", "growth inhibition": "98% (active)"},
      {"smiles": "N#Cc1c(N)[nH]c2ccc(Sc3ccccc3)cc12", "growth inhibition": "85% (active)"},
      {"smiles": "CCNc1nnc(CSc2nc(-c3ccccc3)c(-c3ccccc3)[nH]2)s1", "growth inhibition": "93% (active)"}
    ]},
    {"assay": "NCI Yeast Anticancer Drug Screen. Data for the mlh1 rad18 strain (AID 175)", "conditions": "S. cerevisiae mlh1 rad18 strain growth inhibition; at 50.0 µM; active compounds read high", "procedure,_shortened": "as §1", "values": [
      {"smiles": "S=C(S)NN1CCOCC1", "growth inhibition": "86.8% (active)"},
      {"smiles": "COc1cc2c3c(cccc3c1)C(=O)N(CCN(C)C)C2=O", "growth inhibition": "-50.4%"},
      {"smiles": "COC(=O)C1=C(C)NC(C)=C(C(=O)OCCCN2CCC(c3ccccc3)(c3ccccc3)CC2)C1c1cccc([N+](=O)[O-])c1", "note": "(centres undefined)", "growth inhibition": "92.7% (active)"},
      {"smiles": "c1ccc2c(c1)Oc1cccc3cccc-2c13", "growth inhibition": "42.7%"},
      {"smiles": "CN(C)CCOc1ccc2c(c1)C/C(=C/c1ncc([N+](=O)[O-])n1C)C2=O", "growth inhibition": "89.3% (active)"},
      {"smiles": "Cc1ccc(CCC2=CCCc3c2ccc2ccccc32)cc1", "growth inhibition": "16.9%"},
      {"smiles": "CNC(=O)OCc1c(COC(=O)NC)c(-c2ccc(Cl)c(Cl)c2)n2c1CCC2", "growth inhibition": "91.2% (active)"},
      {"smiles": "Clc1ccccc1C1OC1c1ccccc1Cl", "note": "(centres undefined)", "growth inhibition": "5%"},
      {"smiles": "O=[N+]([O-])c1cc(CCl)ccc1CCl", "growth inhibition": "99% (active)"},
      {"smiles": "O=C1C=CC(=O)c2c(O)c(Nc3ccc(OC(F)(F)F)cc3)c(Cl)c(O)c21", "growth inhibition": "68.7%"},
      {"smiles": "S=c1[nH]nc(Nc2ccc(Cl)cc2)s1", "growth inhibition": "92.6% (active)"},
      {"smiles": "Cn1ccnc1Oc1ccc(Cl)cc1", "growth inhibition": "89.2% (active)"},
      {"smiles": "BrCc1cccc2ccc3cccc(CBr)c3c12", "growth inhibition": "73.5% (active)"},
      {"smiles": "O=C1c2ccccc2-c2nc3ccccc3nc21", "growth inhibition": "66.7%"},
      {"smiles": "CCCCCCCCCCCCCCCCCCNC", "growth inhibition": "61.3%"},
      {"smiles": "Oc1ccc(NCn2c(=S)sc3ccccc32)cc1", "growth inhibition": "63%"},
      {"smiles": "O=C1C2CC[C@@H]3C(=O)C(Cl)(Cl)[C@@H]3CCC2C1(Cl)Cl", "note": "(some centres undefined)", "growth inhibition": "79.2% (active)"},
      {"smiles": "CC[n+]1ccc2c(C)c3[nH]c4ccc(O)cc4c3c(C)c2c1", "growth inhibition": "65%"},
      {"smiles": "Cc1ccc(-n2cc(-c3ccc(Cl)cc3)c(C#N)c2N)cc1", "growth inhibition": "78.3% (active)"},
      {"smiles": "CC(=O)[O][Bi]([c]1ccccc1)[c]1ccccc1", "growth inhibition": "91% (active)"},
      {"smiles": "CC1=C(SCCO)C(=O)c2ccccc2C1=O", "growth inhibition": "81.1% (active)"},
      {"smiles": "C/C(=N\\O)C1CC2C=C(C#N)C1N(Cc1ccccc1)C2", "note": "(centres undefined)", "growth inhibition": "9%"},
      {"smiles": "CC(Br)C(=O)c1ccc2cc(Br)c3ccccc3c2c1", "note": "(centres undefined)", "growth inhibition": "68.3%"},
      {"smiles": "Nc1nc(-c2cccnc2)cc(-c2cc(-c3cccnc3)nc(N)n2)n1", "growth inhibition": "28.6%"},
      {"smiles": "CC(C)=CC(=O)O[C@@H]1CC(C)(C)CC2C3=CCC4[C@]56CC[C@](O)(OC5)C(C)(C)C6CC[C@@]4(C)C3(C)CC[C@]21C(=O)O", "note": "(some centres undefined)", "growth inhibition": "78% (active)"},
      {"smiles": "CCC(C)COC(=O)c1ccc(N=Cc2ccc(C=Nc3ccc(C(=O)OCC(C)CC)cc3)cc2)cc1", "note": "(centres undefined)", "growth inhibition": "57.1%"},
      {"smiles": "Oc1cccc2c(Cl)ccnc12", "growth inhibition": "91% (active)"},
      {"smiles": "O=C(O)c1cccc(-c2c3ccc(=O)cc-3oc3cc(O)ccc23)c1", "growth inhibition": "47.8%"},
      {"smiles": "CN(CCc1ccccn1)c1ccc2c(c1)Cc1ccccc1-2", "growth inhibition": "77.4% (active)"},
      {"smiles": "Cc1cc(S(=O)(=O)/N=C(/NN)NNc2cccc(C(F)(F)F)n2)c(S)cc1Cl", "growth inhibition": "19.6%"},
      {"smiles": "O=C1C2C(C(=O)N1c1ccc(OCc3ccccc3)cc1)C1c3ccccc3C2C2CCCCN21", "note": "(centres undefined)", "growth inhibition": "90.9% (active)"},
      {"smiles": "Nc1ccccc1CC(O)C(=O)O", "note": "(centres undefined)", "growth inhibition": "92.7% (active)"},
      {"smiles": "O=C(O)C1CCCCC1c1c2ccc(=O)c(O)c-2oc2c(O)c(O)ccc12", "note": "(centres undefined)", "growth inhibition": "75.3% (active)"},
      {"smiles": "Cc1ccc2ccc(O)cc2c1", "growth inhibition": "48.5%"},
      {"smiles": "O=C1C(=O)c2ccccc2C=C1[N+](=O)[O-]", "growth inhibition": "68.8%"},
      {"smiles": "COC(=O)c1ccc(NCC2=CC(=O)C=CC2=O)cc1O", "growth inhibition": "92.2% (active)"},
      {"smiles": "C(CCSC1=NCCN1)CSC1=NCCN1", "note": "(tested in a mixture with another compound)", "growth inhibition": "99% (active)"},
      {"smiles": "N#Cc1c(N)[nH]c2ccc(Sc3ccccc3)cc12", "growth inhibition": "70.5% (active)"},
      {"smiles": "CCNc1nnc(CSc2nc(-c3ccccc3)c(-c3ccccc3)[nH]2)s1", "growth inhibition": "86.3% (active)"}
    ]}
  ]
}
